Reference: PubChem BioAssay AID463218 (Sanford-Burnham Center for Chemical Genomics, 2010)
The whole screen tested about 4,400 compounds, of which about 3,700 (84%) were called active. The set was probably picked from earlier hits. A selection follows. Values without a mark were called inactive.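 How the source made its calls: active means inhibition above about 39% in either of two replicate wells at 20 µM (limit read from the data); inactive means the rest.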

assay: tim23-1 mutant yeast growth inhibitors, confirmation, luminescence, single concentration (AID 463218);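 further: temperature-sensitive tim23-1 mutant grown at 25 °C; 0% = DMSO wells with yeast and 100% = medium wells without yeast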; conditions: S. cerevisiae tim23-1 growth, BacTiter-Glo luminescence, 24 h; at 20 µM; stronger effect = higher value

SMILES	inhibition
C[C@@H]1C(c2ccc(F)cc2)=NN(c2ccc(Br)cc2)[C@H]1C(=O)N1CCOC1=O	44.6% (active)
CCCCCCc1ccc(O)cc1O	45.3% (active)
CC(=NCc1ccc2c(c1)OCO2)C1=C(O)c2ccccc2C1=O	67.6% (active)
COc1cccc(-c2sc3ccc(OC)cc3c2-c2ccc(OCCN3CCCCC3)cc2)c1	23.4%
O=C(N/N=C\c1cccc(Br)c1)c1ccccc1-n1cccc1	50.8% (active)
CCN1C(=O)/C(=C2\SC(N3CCCCC3)=NC2=O)c2ccccc21	41.5% (active)
CCOc1ccc(NC(=O)CCC(=O)N/N=C/c2ccc([N+](=O)[O-])s2)cc1	76.9% (active)
Cc1cc(C(=O)N/N=C\C(Br)=C\c2ccccc2)c(C)o1	50.8% (active)
O=C(Nc1ccc2oc(-c3ccccc3F)nc2c1)c1ccco1	82.7% (active)
O=[N+]([O-])c1ccc2c(c1)Nc1nc3ccccc3nc1N2	48.9% (active)
COc1ccc(C(=O)O/N=C(\N)Cc2ccc(Cl)cc2Cl)cc1OC	52.8% (active)
Cn1c(=O)c(C(=O)Nc2ncccn2)c(O)c2ccccc21	53.4% (active)
COc1ccc(/C(N)=N/OC(=O)CCCc2ccccc2)cc1	41.2% (active)
c1ccc(-c2nnc3n2NC(c2ccc4c(c2)OCO4)S3)cc1 (configuration not stated)	43.8% (active)
O=C(Oc1c(-c2ccco2)oc2ccccc2c1=O)c1cccnc1	67.5% (active)
Cc1ccc(Oc2nc(-c3ccccn3)nc3ccccc23)cc1	46.1% (active)
Clc1ccc(Nc2nc(-c3cccs3)cs2)nc1	68.5% (active)
CCOc1cc(NC(=O)c2ccccc2C(=O)O)c(OCC)cc1NC(=O)c1ccccc1F	66.5% (active)
N/C(=N\OC(=O)c1cc(-c2ccccc2)nc2ccccc12)c1ccncc1	80.8% (active)

SMILES	inhibition
COCCNC(=O)/C(C#N)=C/c1cccc(OCc2ccccc2)c1	67% (active)
O=C1C(=O)N(CC2COc3ccccc3O2)c2ccccc21 (configuration not stated)	46.6% (active)
Cc1cccc(NC(=O)c2nc(S(=O)(=O)Cc3ccccc3)ncc2Cl)c1	-88.7%
Cc1ccc2nc(-c3ccc(NC(=O)c4cccnc4)cc3)oc2c1	42.7% (active)
N#C/C(=C\c1cccnc1)C(=O)Nc1ccc(SC(F)F)cc1	65.7% (active)
O=C(Nc1nc(-c2ccco2)c(-c2ccco2)s1)c1ccco1	77.3% (active)
C=CCNC(=O)c1ccc2c3n(nc2c1)-c1ccc(C)cc1CO3	75.2% (active)
CC(=O)Oc1ccc(N(C(C)=O)S(=O)(=O)c2ccc3ccccc3c2)cc1Br	52.9% (active)
Cc1cccc(C)c1N1C(=O)CN(Cc2ccccc2)C1=S	44.8% (active)
O=C(/C=C/c1ccccc1)c1ccccc1O	62.4% (active)
CCc1ccccc1NC(=O)CN(c1ccc(OC)cc1OC)S(=O)(=O)c1ccccc1[N+](=O)[O-]	32.9%
CC1CCCC(C)N1C(=O)CN1CCN(c2nc(-c3ccc(F)cc3)cs2)CC1 (configuration not stated)	54.5% (active)
Cc1cc(N)n2nc(-c3ccc(C(C)(C)C)cc3)cc2n1	72.7% (active)
Cc1ccc2nc(Nc3ccccc3)cc(C)c2c1	43.1% (active)
C/C(=N\NC(=S)NCc1ccccc1)c1ccc(Cl)cc1	36.7%
O=C(Nc1nnc(SCc2c(Cl)cccc2Cl)s1)C1CCCO1 (configuration not stated)	49.7% (active)
CC1(C)C=Cc2c(ccc3c2OC[C@@H](c2ccc(O)cc2O)C3)O1	29.5%
O=c1oc(-c2ccccc2NS(=O)(=O)c2ccc(Cl)cc2)nc2ccccc12	56% (active)
